Calls of active or inactive are those of the source.
Key:
Albumin (Bos taurus) = Albumin (Bos taurus) (UniProt P02769); assay: bovine serum albumin binders on microarray, profiling panel, artefact control for SMM control protein annotation, biochemical, small-molecule microarray, Alexa647 label, 635/667 nm fluorescence (AID 1118); details: BSA-A647 binding, fluorescence 635 nm, higher = more signal;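 note: score merges 667 nm emission intensity and signal-to-noise per printed compound spot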
[1] = small-molecule microarray binders of probe aXIP, primary screen, biochemical, NeuroSMM set, 635/667 nm fluorescence (AID 1119); details: higher = more signal, called active from +8 up or from −8 down;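 note: probe is the protein aXip251-270 applied at 1 µg/mL to compound-printed slides; binding of probe to printed compounds measured as 667 nm fluorescence plus signal to noise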
[2] = small-molecule binders of probe aNOTCH3, primary screen, biochemical, small-molecule microarray, 635/667 nm fluorescence (AID 1120); details: higher = more signal;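 note: probe is a biotin-tagged antibody raised against NOTCH3 rather than NOTCH3 protein; score merges spot fluorescence near 667 nm with spot signal to noise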
[3] = small-molecule binders of probe aNOTCH2, primary screen, biochemical, small-molecule microarray, 635/667 nm fluorescence (AID 1121); details: higher = more signal;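 note: score merges feature fluorescence read at 667 nm with its signal to noise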
[4] = target: Carbonic anhydrase 2 (Homo sapiens) (UniProt P00918); assay: CAII small-molecule binders, profiling panel, biochemical, small-molecule microarray, Alexa647-labelled CAII (AID 1122); details: CAII-A647 binding fluorescence, higher = more signal
[5] = COS7 lysate on small-molecule microarray, probe aHis, 635 nm (AID 1123); details: COS7 cell lysate, fluorescence, higher = more signal;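 note: z-score combines 667nm fluorescence intensity with signal-to-noise per printed compound spot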
[6] = compound binding in COS7 lysate, probe aLAP1, primary screen, cell lysate, small-molecule microarray (AID 1124); details: probe aLAP1, fluorescence, higher = more signal;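 note: lysate comes from COS7 cells expressing LAP1 and is applied at 0.3 µg/mL; score merges spot fluorescence near 667 nm with signal-to-noise over triplicate slides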
Sam68 (KHDRBS1) = assay: Sam68 small-molecule binders, primary screen, biochemical, small-molecule microarray, 635 nm fluorescence (AID 1125); details: small-molecule microarray binding, higher = more signal;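 note: score merges 667 nm channel intensity with signal to noise over triplicate slides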
[7] = test system: Chordin-like protein 2 (CHRDL2); assay: CHRDL2 small-molecule binders, primary screen, biochemical, small-molecule microarray, 635 nm fluorescence (AID 1126); details: small-molecule microarray binding, fluorescence 635 nm; higher = more signal;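 note: printed compound slides probed with Chrdl2 protein at 4 µg/mL for 1 h at 4 C; score merges 667 nm emission intensity with signal to noise over three replicate slides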
[8] = target: Concanavalin-A (Canavalia ensiformis) (UniProt P02866); assay: ConA small-molecule binders, primary screen, artefact control for SMM control protein annotation, biochemical, small-molecule microarray, Alexa647 label, 635 nm (AID 1127); details: ConA-A647 binding fluorescence, higher = more signal;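 note: z combines 667 nm emission intensity with signal-to-noise across three replicate slides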
Sequence of Concanavalin-A (Canavalia ensiformis) (P02866 whole entry, looked up): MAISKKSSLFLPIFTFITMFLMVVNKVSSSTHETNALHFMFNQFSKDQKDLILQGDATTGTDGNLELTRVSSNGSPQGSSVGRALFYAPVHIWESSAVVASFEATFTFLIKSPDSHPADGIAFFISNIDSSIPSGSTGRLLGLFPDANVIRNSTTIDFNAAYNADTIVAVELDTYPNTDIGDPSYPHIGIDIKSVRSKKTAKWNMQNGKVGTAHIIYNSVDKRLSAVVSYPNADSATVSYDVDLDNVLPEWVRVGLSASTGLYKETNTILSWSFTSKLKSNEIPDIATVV

[9] = anti-His antibody binders, primary screen, artefact control for SMM control protein annotation, biochemical, small-molecule microarray, 635 nm fluorescence (AID 1128); details: anti-His Alexa647 antibody binding, higher = more signal;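 note: score merges feature fluorescence with signal-to-noise for each printed compound spot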
[10] = test system: Human papillomavirus type 1a E7 protein (residues 1-88); assay: HPV1a E7 small-molecule binders, primary screen, biochemical, small-molecule microarray, residues 1-88, 635 nm (AID 1129); details: small-molecule microarray binding, fluorescence 635 nm; higher = more signal
[11] = target: Focal adhesion kinase 1 (Homo sapiens) (UniProt Q05397); assay: small-molecule microarray binders of FAK, primary screen, biochemical, 635/667 nm fluorescence, BSA, DTT (AID 1130); details: PTK2 binding, 635 nm fluorescence, higher = more signal;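 note: composite of spot emission at 667 nm and signal to noise over triplicate slides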
Sequence of Focal adhesion kinase 1 (Homo sapiens) (Q05397 whole entry, looked up): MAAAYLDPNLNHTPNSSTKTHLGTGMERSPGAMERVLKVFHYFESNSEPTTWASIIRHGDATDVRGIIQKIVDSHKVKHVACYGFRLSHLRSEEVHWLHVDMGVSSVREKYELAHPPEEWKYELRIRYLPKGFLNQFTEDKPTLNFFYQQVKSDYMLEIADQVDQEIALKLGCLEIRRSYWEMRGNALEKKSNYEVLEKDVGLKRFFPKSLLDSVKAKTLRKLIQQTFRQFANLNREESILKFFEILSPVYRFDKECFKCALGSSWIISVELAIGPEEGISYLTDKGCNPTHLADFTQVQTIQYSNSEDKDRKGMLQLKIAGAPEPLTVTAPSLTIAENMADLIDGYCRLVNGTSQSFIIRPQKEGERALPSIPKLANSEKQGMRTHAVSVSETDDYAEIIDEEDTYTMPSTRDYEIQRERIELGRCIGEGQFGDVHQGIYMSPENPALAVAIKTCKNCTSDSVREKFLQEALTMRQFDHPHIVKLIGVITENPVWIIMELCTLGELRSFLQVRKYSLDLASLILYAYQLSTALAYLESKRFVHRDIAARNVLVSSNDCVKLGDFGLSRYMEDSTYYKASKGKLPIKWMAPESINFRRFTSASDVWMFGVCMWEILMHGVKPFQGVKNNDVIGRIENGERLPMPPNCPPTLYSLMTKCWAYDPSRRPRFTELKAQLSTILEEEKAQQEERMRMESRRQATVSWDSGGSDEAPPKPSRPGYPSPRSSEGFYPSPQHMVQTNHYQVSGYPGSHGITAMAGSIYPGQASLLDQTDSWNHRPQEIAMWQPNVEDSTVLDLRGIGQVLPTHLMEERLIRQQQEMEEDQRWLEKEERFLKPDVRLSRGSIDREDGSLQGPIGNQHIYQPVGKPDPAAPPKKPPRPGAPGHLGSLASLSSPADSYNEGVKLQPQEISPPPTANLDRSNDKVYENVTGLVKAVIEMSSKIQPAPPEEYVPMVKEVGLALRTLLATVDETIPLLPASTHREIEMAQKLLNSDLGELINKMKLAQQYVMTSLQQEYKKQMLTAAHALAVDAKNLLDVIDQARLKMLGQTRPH

[12] = test system: Fibrinogen (Alexa647-labelled); assay: fibrinogen binders on compound microarrays, profiling panel, artefact control for SMM control-protein annotation, biochemical, small-molecule microarray, 635/667 nm fluorescence (AID 1131); details: fibrinogen-A647 binding fluorescence, higher = more signal;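 note: z-score merges 667 nm fluorescence with per-spot signal-to-noise over triplicate slides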
[13] = target: Follistatin (Homo sapiens) (UniProt P19883); assay: follistatin binders on small-molecule microarrays, primary screen, biochemical, small-molecule microarray, 635/667 nm fluorescence (AID 1132); details: FST binding, 635 nm fluorescence, higher = more signal
Sequence of Follistatin (Homo sapiens) (P19883 whole entry, looked up): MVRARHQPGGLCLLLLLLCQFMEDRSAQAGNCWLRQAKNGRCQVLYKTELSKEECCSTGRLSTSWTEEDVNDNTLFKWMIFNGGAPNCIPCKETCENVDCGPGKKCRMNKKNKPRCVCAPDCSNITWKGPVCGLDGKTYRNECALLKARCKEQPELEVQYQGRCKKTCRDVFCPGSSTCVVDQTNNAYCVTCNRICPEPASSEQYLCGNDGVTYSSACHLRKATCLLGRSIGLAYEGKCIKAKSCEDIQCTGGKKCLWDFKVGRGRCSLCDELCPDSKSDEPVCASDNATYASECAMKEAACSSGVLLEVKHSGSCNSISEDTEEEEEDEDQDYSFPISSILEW

[14] = target: Fibroblast growth factor 2 (Homo sapiens) (UniProt P09038); assay: FGF2 binders on small-molecule microarrays, primary screen, biochemical, small-molecule microarray, 635/667 nm fluorescence (AID 1133); details: small-molecule microarray binding, FGF2, fluorescence 635/667; higher = more signal
Sequence of Fibroblast growth factor 2 (Homo sapiens) (P09038 whole entry, looked up): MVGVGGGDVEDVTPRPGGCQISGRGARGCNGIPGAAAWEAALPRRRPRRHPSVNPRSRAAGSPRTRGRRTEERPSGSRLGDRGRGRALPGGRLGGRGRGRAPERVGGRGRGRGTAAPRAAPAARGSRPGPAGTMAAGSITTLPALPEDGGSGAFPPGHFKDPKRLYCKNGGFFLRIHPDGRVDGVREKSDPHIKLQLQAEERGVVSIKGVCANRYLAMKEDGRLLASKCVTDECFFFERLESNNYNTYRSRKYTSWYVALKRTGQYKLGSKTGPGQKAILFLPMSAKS

[15] = mitochondrial membrane potential change in A549 cells, profiling panel, cell-based, JC-1 fluorescence, basal, 24 h, 100 nL (AID 1138); details: higher = more signal;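 note: A549 lung adenocarcinoma cells under basal conditions with no added stimulus; test concentration not given here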
Lefty1 = Lefty1 binders on small-molecule microarrays, primary screen, biochemical, small-molecule microarray, 635/667 nm fluorescence (AID 1139); details: small-molecule microarray binding, fluorescence 635/667; higher = more signal
[16] = test system: wheat germ agglutinin (Triticum aestivum), Alexa647-labelled; assay: wheat germ agglutinin binders on compound microarrays, profiling panel, artefact control for SMM control-protein annotation, biochemical, small-molecule microarray, 635/667 nm fluorescence (AID 1140); details: WGA-A647 binding, 635 nm fluorescence, higher = more signal;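 note: score merges 667 nm feature emission with signal to noise over triplicate slides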
[17] = target: Luciferin 4-monooxygenase (Photinus pyralis) (UniProt P08659); assay: firefly luciferase enzyme inhibitors, primary screen, biochemical, luminescence, purified enzyme, 2006 set (AID 1141); details: SteadyGlo luminescence, 30 min, higher = more signal, called active from +8 up or from −8 down;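 note: cell-free assay with purified firefly luciferase at 100 ng per well in PBS; test concentration not given here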
Sequence of Luciferin 4-monooxygenase (Photinus pyralis) (P08659 whole entry, looked up): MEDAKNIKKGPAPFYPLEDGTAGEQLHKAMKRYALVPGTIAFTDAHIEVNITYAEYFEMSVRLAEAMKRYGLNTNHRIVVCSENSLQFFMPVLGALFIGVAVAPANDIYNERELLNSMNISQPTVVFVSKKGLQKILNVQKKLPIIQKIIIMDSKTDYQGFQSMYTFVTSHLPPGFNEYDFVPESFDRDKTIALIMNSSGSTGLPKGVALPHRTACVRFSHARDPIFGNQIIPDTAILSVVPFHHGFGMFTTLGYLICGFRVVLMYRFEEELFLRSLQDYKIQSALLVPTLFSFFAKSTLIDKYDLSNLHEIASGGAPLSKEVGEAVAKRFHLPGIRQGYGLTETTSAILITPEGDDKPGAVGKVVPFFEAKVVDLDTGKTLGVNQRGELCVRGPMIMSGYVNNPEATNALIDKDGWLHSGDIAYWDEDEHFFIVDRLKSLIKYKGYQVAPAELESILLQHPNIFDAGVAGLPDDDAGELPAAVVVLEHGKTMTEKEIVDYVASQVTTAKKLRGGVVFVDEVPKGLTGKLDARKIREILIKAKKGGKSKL

Sequence of Albumin (Bos taurus) (P02769 whole entry, looked up): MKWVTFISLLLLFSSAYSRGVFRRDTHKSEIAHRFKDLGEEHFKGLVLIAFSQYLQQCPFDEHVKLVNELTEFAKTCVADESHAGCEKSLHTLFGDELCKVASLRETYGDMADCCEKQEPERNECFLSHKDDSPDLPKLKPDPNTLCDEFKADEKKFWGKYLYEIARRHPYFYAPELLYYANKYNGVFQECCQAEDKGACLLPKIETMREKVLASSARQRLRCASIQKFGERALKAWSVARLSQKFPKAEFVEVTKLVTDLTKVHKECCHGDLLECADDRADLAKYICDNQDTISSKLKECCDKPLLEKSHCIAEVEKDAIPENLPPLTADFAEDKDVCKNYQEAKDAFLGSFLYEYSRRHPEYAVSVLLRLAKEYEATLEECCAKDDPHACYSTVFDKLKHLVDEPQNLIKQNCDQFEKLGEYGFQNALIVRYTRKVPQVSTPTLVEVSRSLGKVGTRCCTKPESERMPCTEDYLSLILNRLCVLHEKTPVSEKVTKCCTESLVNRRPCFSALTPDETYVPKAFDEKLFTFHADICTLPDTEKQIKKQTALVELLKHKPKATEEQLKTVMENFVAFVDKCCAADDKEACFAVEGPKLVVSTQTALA

Row | SMILES | composite z-score (Albumin (Bos taurus)) | composite Z-score [1] | composite z-score [2] | composite z-score [3] | composite z-score [4] | composite z-score [5] | composite z-score [6] | composite z-score (Sam68 (KHDRBS1)) | composite z-score [7] | composite z-score [8] | composite z-score [9] | composite z-score [10] | composite z-score [11] | composite z-score [12] | composite z-score [13] | composite z-score [14] | z-score [15] | composite z-score (Lefty1) | composite z-score [16] | z-score [17]
1 | COC(=O)[C@@]1(Cc2ccc(OC)cc2)[C@H]2c3cc(C(=O)N(C)C)n(CCF)c3C[C@H]2CN1C(=O)c1ccccc1 | 1.01 | 1.22 (inactive) | 0.292 | -0.0015 | 0.793 | 2.96 | 0.721 | 1.32 | -0.499 | 1.21 | 1.9 | 1.25 | 0.842 | 1.01 | 0.887 | 0.127 | 0.486 | -0.698 | 1.32 | 0.948 (inactive)
2 | COCCCNC(=O)[C@@]1(Cc2ccccc2N=[N+]=[N-])N=C(c2ccc(OCCCO)cc2)O[C@H]1c1ccccc1CN=[N+]=[N-] | 0.771 | 0.103 (inactive) | 0.315 | 0.034 | 0.697 | 2.69 | 0.565 | 1.29 | -0.508 | 1.01 | 2.71 | 1.23 | 1.06 | 0.998 | 1.04 | 0.969 | 1.64 | -0.113 | 1.05 | -3.93 (inactive)
3 | [N-]=[N+]=NCc1ccccc1C[C@@]1(C(=O)NCCN2CCOCC2)N=C(c2ccc(OCCCO)cc2)O[C@@H]1c1ccccc1CN=[N+]=[N-] | 0.511 | -0.0957 (inactive) | 0.338 | 0.12 | 0.568 | 2.23 | 0.0232 | 1.31 | 0.139 | 1.06 | 2.12 | 1.21 | 0.366 | 0.973 | 1.45 | 0.672 | 1.08 | 0.785 | 0.59 | -1.36 (inactive)
4 | NC(=O)NCC#Cc1ccc2c(c1)[C@]1(C(=O)N2)[C@H](c2ccc(OCCO)cc2)N2[C@H](c3ccccc3)[C@H](c3ccccc3)OC(=O)[C@H]2[C@@H]1C(=O)N1CCN(c2ncccn2)CC1 | -0.17 | -0.991 (inactive) | 0.108 | 0.0101 | 0.257 | 0.815 | 0.332 | 0.776 | 0.903 | 0.698 | -0.192 | 0.973 | 0.0718 | 0.879 | 1.34 | 0.502 | -1.1 | 1.08 | 0.444 | -1.33 (inactive)
5 | COCCCNC(=O)[C@@H]1c2ccccc2C(=O)N(Cc2cc(F)cc(C(F)(F)F)c2)[C@H]1c1ccc(CO)cc1 | -0.146 | 0.147 (inactive) | -0.388 | -0.0826 | 0.761 | -0.838 | -0.438 | -1.24 | -1.24 | -0.265 | -0.669 | -1.06 | -0.751 | -1.81 | -0.252 | -0.94 | 0.261 | -0.584 | 0.373 | -0.646 (inactive)
6 | C=CCNC(=O)[C@@H]1[C@H]2C(=O)O[C@H](c3ccccc3)[C@H](c3ccccc3)N2[C@H](c2ccc(O)cc2)[C@@]12C(=O)Nc1ccc(C#CCCO)cc12 | 0.803 | -0.588 (inactive) | -0.186 | -0.149 | 0.761 | 1.55 | 0.71 | 0.277 | -1.31 | 0.0196 | 0.111 | -0.756 | 1.33 | -1.22 | -0.773 | -0.53 | -0.0797 | -0.836 | 1.24 | 1.05 (inactive)
7 | C=CCC(OC(C)=O)[C@@H]1[C@@H](N(Cc2ccc(-c3ccccc3)cc2)C(=O)Cc2ccc(OC)cc2)c2cc(OCCCO)ccc2N1C(=O)c1ccc(-c2ccccc2)cc1 (stereo not given in full) | -0.146 | -0.427 (inactive) | 0.268 | 0.0224 | 0.204 | -0.0315 | 0.394 | -0.323 | 0.268 | -0.781 | -0.163 | 0.152 | 0.855 | 0.137 | 0.409 | -0.0805 | 2.32 | 0.182 | 0.495 | -0.663 (inactive)
8 | COc1ccc(C(=O)Nc2ccc3c(c2)[C@]2(O[C@@H](CCO)[C@H]([Si](C)(C)c4ccc(OC)cc4)[C@H]2C)C(=O)N3Cc2ccccc2)cc1 | -0.58 | 0.131 (inactive) | -0.242 | -0.135 | 0.0277 | -0.0175 | -0.352 | 1.01 | 0.845 | 0.908 | -0.155 | 0.809 | 0.411 | 0.491 | 1.39 | 0.827 | 0.168 | 1.26 | 0.161 | -0.777 (inactive)
9 | CCCNC(=O)[C@@H]1c2ccccc2C(=O)N(CC23CC4CC(CC(C4)C2)C3)[C@H]1c1ccc(CO)cc1 | 0.472 | 0.39 (inactive) | 0.0702 | 0.0521 | 0.395 | 1.98 | 0.12 | 1.29 | 0.781 | 1.09 | 0.618 | 1.23 | 0.734 | 0.957 | 1.34 | 0.871 | -1.17 | 0.798 | 0.562 | 0.411 (inactive)
10 | CC(C)(C)OC(=O)CC[C@@]1(C(=O)N2CCCCC2)N=C(c2ccc(OCCCO)cc2)O[C@@H]1c1ccccc1N=[N+]=[N-] | 0.943 | -0.15 (inactive) | 0.4 | 0.127 | 0.775 | 2.94 | 1.58 | 1.29 | 0.142 | 1.17 | 2.83 | 1.27 | 1.7 | 0.99 | 1.26 | 0.722 | 1.95 | 0.0141 | 1.25 | -11.7 (active)
11 | CN(C)C(=O)[C@@]1(Cc2ccccc2N=[N+]=[N-])N=C(c2ccc(OCCCO)cc2)O[C@H]1c1ccccc1N=[N+]=[N-] | 0.89 | 0.167 (inactive) | 0.277 | 0.083 | 0.565 | 1.65 | 0.372 | 1.33 | 0.325 | 0.819 | 1.85 | 1.19 | 0.921 | 0.887 | 1.01 | -0.118 | 2.01 | 0.16 | 0.98 | -2.25 (inactive)

Reference: PubChem BioAssay
